What follows are compounds tested on Scedosporium aurantiacum CBS 136046 (assay: growth inhibition relative to DMSO control (OD600); higher = more antifungal activity, active = 80 or more; extreme values may be limits of the assay). Details: 5 µM; 72 h; 37 °C.
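Further: conidia screened in RPMI 1640 medium under 5% CO2, growth read by spectrophotometer, medium with 0.5% DMSO serving as the untreated reference.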

Growth inhibition, inactive:
O=S(=O)(NCB(O)O)c1ccc(-c2nnn[nH]2)cc1C(F)(F)F 13.6%, COc1cc(Cc2cc(N)nc(N)n2)cc(OC)c1OC 11.7%, COc1c(NC(=O)[C@H]2CC[C@@H](COc3ccc([N+](=O)[O-])cc3)CC2)c(F)cc2c(=O)c(C(=O)O)cn(C3CC3)c12 15.5%, O=c1[nH]c(=O)n(Cc2cccc(Oc3ccccc3)c2)cc1Nc1ccccc1 12.7%, COc1ccc2cc3[n+](cc2c1OCCN(CCn1cncn1)Cc1ccc(F)cc1F)CCc1cc2c(cc1-3)OCO2 2.66%, Cc1nc(-c2ccc(C3N(C)c4ccc(F)cc4C(=O)N3c3ccccc3)s2)cs1 (stereo not drawn) 15%, O=C1CCC(N2C(=O)c3ccccc3C2=O)C(=O)N1 (stereo not drawn) 22.9%, N=C(N)c1ccc(COc2ccc(Cl)cc2)cc1 19.9%, CN(C)CC(=O)Nc1ccc2[nH]c(=O)c3ccccc3c2c1 6.77%, CN(O)C(=O)c1cc2c(CN3CCC[C@H]3C(N)=O)cn(Cc3ccc(F)cc3)c2cn1 1.58%, NC(=O)c1ccc(I)c([N+](=O)[O-])c1 13.9%, O=C(CCCC(F)(F)F)N1CCC(c2nc(-c3nccs3)no2)CC1 4.66%, CCCCCOc1ccc(/C=C2\Oc3c(ccc(O)c3O)C2=O)c(O)c1 1.85%, CCCCCCCc1[nH]c2ccccc2c(=O)c1O 8.25%, CC[N+]1(C/C2=C/CCCCCC2)CCC(NC(=O)C2c3cc(Cl)ccc3Oc3ccc(Cl)cc32)CC1 (stereo not drawn) 9.71%, Cc1cccc(CC(=O)N[C@H]2CCOC2=O)c1 16.6%, CCCCSc1nc(N)c2[nH]c(=O)c(=O)n(Cc3ccccc3)c2n1 6.53%, Cc1onc(-c2ccccc2)c1-c1ccc(S(N)(=O)=O)cc1 41.2%, O=C(c1ccccc1)N1CCN(c2ccccc2NC(=O)C(Cl)(Cl)Cl)CC1 33.8%, CONC(=N)c1ccc(-c2ccc(-c3ccc(C(=N)NOC)cc3)o2)cc1 29.9%, CC[C@@]1(O)C(=O)OCc2c1cc1n(c2=O)Cc2cc3c([N+](=O)[O-])cccc3nc2-1 22.2%, Oc1cc(-c2cccc3ccccc23)[nH]n1 7.34%, O=S(=O)(Nc1ccc(-n2cccc2)cc1)c1ccc(Cl)c(Cl)c1 41.8%, O=C(NO)C1(CS(=O)(=O)c2ccc(Oc3ccc(Cl)cc3)cc2)CCOCC1 7.63%, c1ccc(-c2nnc3c4ccccc4c(N4CCNCC4)nn23)cc1 23.6%, CO[C@@]1(NC(=O)Cc2cccs2)C(=O)N2C(C(=O)O)=C(COC(N)=O)CS[C@@H]21 20.8%, CC(C)(C)NC(=O)[C@@H]1CN(Cc2cnc3occc3c2)CCN1C[C@@H](O)C[C@@H](Cc1ccccc1)C(=O)N[C@H]1c2ccccc2C[C@H]1O 1.85%, CC(C)c1cc2c(cc1S(=O)(=O)O)[C@@]1(C)CCC[C@@](C)(C(=O)O)[C@@H]1CC2 30%, CC(=O)Nc1cc(NS(=O)(=O)c2ccc(Cl)cc2)cc2c(Cl)[nH]nc12 21.6%, COc1cc(Cc2cnc(N)nc2N)cc(OC)c1OC 0.169%, CC(C)(C)c1cc(C(=O)/C(C#N)=N/Nc2cccc(Cl)c2)no1 35.3%, Cn1c2ccccc2c(=O)c2c(O)cccc21 6.84%, O=C(NCCN1CCCCC1)c1cccc(C(F)(F)F)c1 10.1%, CCOC(=O)N1CCN(c2ccc(Cl)cc2)CC1 10.6%, Nc1nc(F)nc2c1ncn2[C@H]1O[C@@H](CO)[C@H](O)[C@@H]1O 33.8%, COc1ccc2sc3c(c2c1)NC(C)CNC3=O (stereo not drawn) 7.39%, CC(=O)Oc1ccccc1C(=O)Nc1ncc([N+](=O)[O-])s1 12.7%, O=C(O)[C@H]1C2CCC(CC2)[C@@H]1Nc1nc(-c2c[nH]c3ncc(F)cc23)ncc1F 10.2%
